Measured values: PubChem BioAssay (NCI)
Where “and” joins values, the source holds several entries; their conditions need not be identical. Identical values can stand only once. The panel holds about 83,000 compounds, 20% with a hit somewhere; the sample as a whole holds those more often.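 A percent growth of 40 corresponds to 60% growth inhibition; 0 means no net growth; -100 means all cells died. Active threshold: below 10.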 Calls of active or inactive are those of the source.

Key:
Assay in all cases: NCI-60 one-dose screen, 48 h (100 = growth as untreated, 0 = no growth, -100 = all killed)
Conditions in all cases: 10 µM unless noted
SR leukemia = test system: SR leukemia
RPMI-8226 leukemia = test system: RPMI-8226 leukemia
OVCAR-8 ovarian = test system: OVCAR-8 ovarian
OVCAR-5 ovarian = test system: OVCAR-5 ovarian
OVCAR-4 ovarian = test system: OVCAR-4 ovarian
SK-OV-3 ovarian = test system: SK-OV-3 ovarian
IGROV1 ovarian = test system: IGROV1 ovarian
OVCAR-3 ovarian = test system: OVCAR-3 ovarian
HS 578T breast = test system: HS 578T breast
NCI/ADR-RES ovarian = test system: NCI/ADR-RES ovarian

Compound	growth (SR leukemia)	growth (RPMI-8226 leukemia)	growth (OVCAR-8 ovarian)	growth (OVCAR-5 ovarian)	growth (OVCAR-4 ovarian)	growth (SK-OV-3 ovarian)	growth (IGROV1 ovarian)	growth (OVCAR-3 ovarian)	growth (HS 578T breast)	growth (NCI/ADR-RES ovarian)
O=C1OCc2cccc3cccc1c23	93.1% (inactive)	100% (inactive)	101% (inactive)	108% (inactive)	97.1% (inactive)	112% (inactive)	102% (inactive)	110% (inactive)	102% (inactive)	
O=C1N[C@H]2[C@H](CS[C@H]2CCCCC(=O)N(CCP(c2ccccc2)c2ccccc2)CCP(c2ccccc2)c2ccccc2)N1	102% (inactive)	57% (inactive)	95.1% (inactive)	95.2% (inactive)	87.9% (inactive)	111% (inactive)	-47.4% (active)	0.222% (active)	84.4% (inactive)	101% (inactive)
O=C(Oc1cccc2cccnc12)c1ccccc1	43.7% (inactive)	83.3% (inactive) and 113% (inactive)	84.9% (inactive) and 98.6% (inactive)	105% (inactive) and 107% (inactive)	84.6% (inactive) and 116% (inactive)	106% (inactive)	113% (inactive)	7.19% (active) and 115% (inactive)	74.9% (inactive) and 123% (inactive)	87% (inactive) and 106% (inactive)
C=C(Cl)C(=NC(C)(C)C)Nc1ccccc1C	1.56% (active)	75.1% (inactive)	89.2% (inactive)	114% (inactive)	91.7% (inactive)	105% (inactive)	119% (inactive)	65.9% (inactive)	96.5% (inactive)	
CCC(CC)COC(=O)c1ccc(O)c(O)c1	18.6% (inactive)	35.1% (inactive)	59.9% (inactive)	91.3% (inactive)	77.2% (inactive)	67% (inactive)	37.5% (inactive)	78.1% (inactive)	86.8% (inactive)	
C/C=C1\SC(=S)NC1=O	101% (inactive)	101% (inactive)	103% (inactive)	94.9% (inactive)	101% (inactive)	92.4% (inactive)	105% (inactive)	111% (inactive)	104% (inactive)	107% (inactive)
COc1cc(/C=C(/C)C[N+](=O)[O-])ccc1O	34% (inactive)	64.3% (inactive)	94.7% (inactive)	110% (inactive)	104% (inactive)	103% (inactive)	44.1% (inactive)	85.4% (inactive)	98.7% (inactive)	102% (inactive)
CCC1OC(OC)C=CC1=O (centres undefined)	81.5% (inactive)	110% (inactive)	117% (inactive)	123% (inactive)	103% (inactive)	102% (inactive)	137% (inactive)	95.4% (inactive)	96.9% (inactive)	111% (inactive)
Cc1ccc2nc(-[n+]3cc4ccccc4cc3C)ccc2c1	33.2% (inactive)	15.1% (inactive)	33.6% (inactive)	61.4% (inactive)	28.6% (inactive)	38.3% (inactive)	46.4% (inactive)	44.6% (inactive)	67.3% (inactive)	109% (inactive)
O=C(CC1(O)C(=O)Nc2c(Cl)ccc(Cl)c21)c1ccc(Cl)cc1Cl (centres undefined)	86.9% (inactive)	99.9% (inactive)	107% (inactive)	110% (inactive)	87.9% (inactive)	84.9% (inactive)	97.6% (inactive)	106% (inactive)	94% (inactive)	
CC(C)c1ccc2nc3ccc(C(=O)NCCN4CCN(c5ccccc5)CC4)cn3c(=O)c2c1	51.7% (inactive)	20.5% (inactive)	46.8% (inactive)	91.1% (inactive)	63.9% (inactive)	93.4% (inactive)	78.7% (inactive)	77.5% (inactive)	59.2% (inactive)	
C[N+](C)=c1ccc2nc3c(cc(NCCCNc4cc5oc6cc(=[N+](C)C)ccc-6nc5c5ccccc45)c4ccccc43)oc-2c1	6.05% (active)	2.21% (active)	-5.6% (active)	68.5% (inactive)	-100% (active)	90.1% (inactive)	19.1% (inactive)	-54.5% (active)	87.4% (inactive)	
